In the library only some 9.2% were active in any assay of this set; here they are far more common.
HttQ103 aggreg – reduces HttQ103-GFP aggregates in PC12 cells | PC12 HttQ103-GFP aggregates, Acumen cytometry, 40 h | Potency, µM (highest dose often 46.1 µM), for inactives: top-dose activity change, negative = inhibition, actives largely listed as inhibitors | hit rate 1.1% among 220,000 | AID 1688; active = well fitted curve in the direction sought with a large enough effect; inconclusive = small, poorly fitted or top-dose-only effect, or another doubt; inactive = no such curve, though single readings can be large; an effect the other way counts as inactive or inconclusive; also: % is scaled to controls: 0 for no effect and ±100 for the full control effect; nearly all actives have a fitted effect of over 60% in size
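Quantitative HTS on tebufenozide-induced (100 nM) PC12 cells stably expressing polyQ103 Huntingtin exon 1–GFP. Reduction of bright GFP aggregates, detected by laser scanning cytometry after lysis, identified actives across the titration.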
ALDH1A1 block – blocks purified human ALDH1A1 activity; Purified ALDH1A1, NADH fluorescence, propionaldehyde substrate; Potency, µM (top dose mostly 75.3 µM), without a hit: at the top dose activity, negative = inhibition, actives largely listed as inhibitors; hit rate 7.3% among 220,000; AID 1030;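 also: plate controls were no enzyme wells and a reference inhibitor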
HPGD block – blocks human HPGD enzyme activity | P15428 | purified HPGD, NADH fluorescence kinetic, PGE2 substrate | Potency, µM, inactives show at the highest dose activity change, negative = inhibition, most hits filed as inhibitors | hit rate 4.3% among 150,000 | AID 894; also: % is scaled to controls: 0 for no effect and ±100 for the full control effect
Target sequence (P15428 whole entry, looked up): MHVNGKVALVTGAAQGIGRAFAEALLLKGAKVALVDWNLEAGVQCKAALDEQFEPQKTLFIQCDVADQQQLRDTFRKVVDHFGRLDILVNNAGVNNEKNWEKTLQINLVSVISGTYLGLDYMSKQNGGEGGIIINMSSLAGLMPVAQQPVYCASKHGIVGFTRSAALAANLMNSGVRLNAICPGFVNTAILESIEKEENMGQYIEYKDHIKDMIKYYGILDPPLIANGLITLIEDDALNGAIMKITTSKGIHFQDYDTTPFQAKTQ
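20 nM HPGD preincubated 15 min at room temperature with compound in 50 mM Tris-HCl pH 8, 0.01% Tween 20. Started with 1 mM NAD+ and 30 uM prostaglandin E2; NADH fluorescence (360/450 nm) read 5 times over 30-s intervals, last minus first.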
LMNA splice mod – modulators of lamin A splicing. HeLa LMNA splicing GFP/RFP minigene ratio, 48 h. Potency, µM (series often up to 46.1 µM), for inactives: top-dose ratio change, negative = inhibition, actives largely listed as inhibitors. hit rate 0.01% among 200,000; active = well fitted inhibition curve with a large enough effect in the signal ratio, with a control signal flat, not every such curve was filed as active; inconclusive = small, poorly fitted or top-dose-only effect, or effect the other way, or a change in a side signal; the % refers to the signal ratio; also: % is scaled to controls: 0 for no effect and ±100 for the full control effect
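S3 HeLa stable clones carrying a lamin A-EGFP splicing minigene plus DsRed2 were seeded at 600 cells/well in Opti-MEM with 2% FBS, pin-dosed and incubated 48 h at 37°C. Acumen cytometry (488 nm) gave the GFP/RFP total-intensity ratio.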
JMJD2E inh – inhibitors of human JMJD2E histone demethylase | B2RXH2 | JMJD2E catalytic domain, FDH-coupled NADH fluorescence (FDH is formaldehyde dehydrogenase) | Potency, µM (top dose mostly 57.1 µM), inactives show at the highest dose activity change, negative = inhibition, actives largely listed as inhibitors | hit rate 1.6% among 230,000;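 also: 0% = wells with enzyme and -100% = buffer wells without enzyme; nearly all actives have a fitted effect of over 50% in size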
HTT cytoprotect – Huntington cell model cytoprotection by ATP luminescence; PC12 HTT-Q103 induced, cytoprotection, ATP luminescence, 40 h; Potency, µM (doses to about 56.4 µM), for the others: cytoprotection (ATP increase), hits mostly activators; hit rate 0.14% among 230,000; active = well fitted curve in the direction sought with a large enough effect; inconclusive = small, poorly fitted or top-dose-only effect, or another doubt; inactive = no such curve, though single readings can be large; an effect the other way counts as inactive or inconclusive; also: % of control where 0% means no effect; nearly all actives have a fitted effect of over 45% in size
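Compounds added alongside 100 nM tebufenozide, which induces toxic Q103 huntingtin exon 1-GFP in stable PC12 cells; surviving cells quantified by luminescent ATP measurement. Medium: phenol red-free DMEM, 5% equine and 5% calf serum.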
* hit, by the source's call; ? = inconclusive; / = no result shown; [ ] = another dose, or the depositor's remark. Unless noted, calls follow the shape of the dose curve; as a rule, active = well fitted inhibition curve with a large enough effect (not every such curve was filed as active); inconclusive = small, poorly fitted or top-dose-only effect, or another doubt; inactive = no such curve, though single readings can be large or run the other way. Potency is read from the fitted curve at half-maximal effect.

SMILES	HttQ103 aggreg	ALDH1A1 block	HPGD block	LMNA splice mod	JMJD2E inh	HTT cytoprotect
CCn1c(SCC(=O)c2ccc(O)c(O)c2)nnc1-c1ccc(C)cc1	-17%	0%	-15%	?	25µM*	-20%
O=c1c2oc3ccccc3c2ncn1Cc1ccc(F)cc1	-20%	6%	/	?	1%	0%
CC(C)(C)C1CCc2c(sc(NC(=O)C3CCCO3)c2C(N)=O)C1 (centres undefined)	?	?	-9%	18%	-14%	-17%
O=C(O)COc1ccc(=O)n(-c2ccccc2)n1	?	13%	5%	-6%	-5%	5%
CCOC(=O)Cc1csc(NC(=O)NC2(C(F)(F)F)Oc3cc(Cl)c(Cl)cc3O2)n1	6%[9.22 µM]	-4%	-16%	10%	28µM*	-26%
Cc1ccc(O)c(C(=O)c2cnc3c(c2)c(C)nn3-c2ccccc2)c1	-21%	-3%	?	?	-2%	-1%[0.074 µM]
COc1ccc(-n2c(C)cc(/C=C3/SC(=S)N(C)C3=O)c2C)cc1	2%	1µM*	-10%	-13%	0%	0%[10 µM]
CCOCCOC(=O)c1[nH]c2c(c1C)C(=O)CC(c1cccs1)C2 (centres undefined)	33%	4%	/	4%[9.22 µM]	-2%	-118%
Cc1ccc(OCC(=O)Nc2ccc(C(=O)OCc3cc(=O)n4ccsc4n3)cc2)cc1C	/	/	/	-12%[46 µM]	/	/
COc1ccc(NC(=O)N2CC3(CCN(C(=O)c4cnccn4)CC3)C2)cc1	/	4%	-7%	/	/	11%
CCS(=O)(=O)c1ccc2oc(SCC(=O)NC3CCCC(C)C3C)nc2c1 (centres undefined)	?	3%	32µM*	-20%	-6%	-81%[10 µM]
COc1ccc(C(=O)c2ccc(Cl)cc2)c2ccccc12	-25%	-6%	-7%	-17%	2%	-4%[10 µM]
CCOC(=O)c1cc(C#N)c(=S)[nH]c1C	-9%	3.5µM*	/	/	-29%	-6%
CCC(C)NC(=O)COc1ccc(S(=O)(=O)N2CCOCC2)cc1 (centres undefined)	28%	5µM*	-7%	5%	1%	9%[10 µM]
O=C(CSc1nnc(CNc2ccccc2)o1)N1CCc2ccccc21	13%	16µM*	-9%	6%	-5%	-8%
CC1=NN(c2ccccc2)C(=O)/C1=C/C=C/c1ccc(N(C)C)cc1	?	-6%	/	?	-1%	-2%[10 µM]
CCCOc1ccc(N2C(=O)CC(N(Cc3ccc(OC)cc3)C(=S)Nc3ccccc3)C2=O)cc1 (centres undefined)	7%	3%	-6%	3%	-1%	1%[10 µM]
COc1ccc(C(OC(=O)c2ccco2)C(=O)NCc2ccco2)cc1 (centres undefined)	14%	-6%	-7%	8%	7%	-11%[10 µM]
Cn1c(=O)c2c(SCC(=O)NCc3ccco3)nc(-c3cccc(F)c3)nc2n(C)c1=O	/	/	/	-5%[46 µM]	/	/
COc1ccc(-c2noc(CCC(=O)N3CCC(C)CC3)n2)cc1	2%	?	5µM*	-22%	-3%	15%
NNC(=O)CCc1ccc2ccc3ccccc3c2c1	/	-11%[13.5 µM]	-11%	/	/	14%[10 µM]
CC(C)(C)OC(=O)N[C@@H](Cc1ccccc1)c1nnc(S(=O)(=O)Cc2ccccc2)o1	?	?	3.5µM*	?	0%	-125%
CNC(=O)C1CCC(Cn2c(=O)c3sccc3n(CC(=O)Nc3ccc(C)c(C)c3)c2=O)CC1 (centres undefined)	/	/	/	-11%[46 µM]	/	/
COc1ccc2c(CC(=O)NC3CCCc4ccccc43)coc2c1 (centres undefined)	6%	?	/	-13%	-20%	-5%[10 µM]
N#C/C(=C/c1ccc(Sc2nc3ccccc3[nH]2)o1)c1ccccc1F	11µM*	?	?	?	?	-34%
O=C(Nc1ccc(OC(F)F)c(Cl)c1)Nc1ccc2c(c1)OCO2	11µM*	0%	-7%	?	-5%	-2%[10 µM]
O=[N+]([O-])c1ccc(N2CCN(C(=S)NCc3ccc(Cl)cc3)CC2)cc1	-7%[9.22 µM]	11µM*	/	/	-4%	-25%[10 µM]
CCCN(CCC)C(=O)c1ccc2c(=O)n(Cc3ccco3)c(=S)[nH]c2c1	16%	25µM*	/	?	-23%	-22%[10 µM]
CCOC(=O)Cn1nc(C)c(NC(=O)COc2ccc(C)c(C)c2)c1C	14%[9.22 µM]	/	/	/	13%	-4%[10 µM]
COc1ccc(CCNc2oc(Cc3cccc4ccccc34)nc2C#N)cc1OC	13%	7.1µM*	-28%	?	2%	-12%[0.074 µM]

Screening results deposited in PubChem by National Center for Advancing Translational Sciences (NCATS).
